Experimental data taken from PubChem BioAssay AID1159554 (Broad Institute, 2015).
Screen size: about 94,000 compounds; about 2,100 (2.2%) were called active. Cut-off read from the data, not from the text of the source: active = activity change below about -80%; inconclusive = no clear call, values can overlap the other calls; inactive = above that. The sample as a whole holds a higher share of actives than the screen did.

assay: P. falciparum Dd2 growth inhibitors, primary screen, SYBR Green fluorescence, single dose replicates (AID 1159554); settings: 72 h, at 10 µM, active compounds read low

Activity change, inactive:
Cc1ccc(S(=O)(=O)Nc2ccc3c(c2)C(=O)N([C@H](C)CO)C[C@H](C)[C@@H](CN(C)Cc2ccccc2)OCCCC[C@H](C)O3)cc1 30%
COc1ccc(NC(=O)N(C)C[C@H]2Oc3cc(C#CCN(C)C)ccc3S(=O)(=O)N([C@@H](C)CO)C[C@@H]2C)cc1 7.25%
CC(C)CC#Cc1ccc([C@@H]2[C@@H](CO)N3C(=O)CN(C(=O)Nc4ccc(F)cc4)C[C@H]23)cc1 -28.4%
O=C(C[C@@H]1CC[C@H]2[C@@H](COC[C@@H](O)CN2CC2CC2)O1)NCc1ccc(Cl)cc1 -0.915%
CO[C@@H]1CN(C)C(=O)c2cc(NC(=O)Nc3ccc(F)cc3)ccc2OC[C@@H](C)NC[C@@H]1C 13.3%
O=C(c1ccccc1)N1CC(=O)N2[C@@H](CO)[C@H](c3ccc(C#CC4CC4)cc3)[C@@H]2C1 16.5%
C[C@@H]1CN([C@@H](C)CO)C(=O)c2c(c3ccccc3n2C)-c2ccccc2CO[C@@H]1CN(C)S(=O)(=O)CC(F)(F)F 20.5%
O=C(C[C@@H]1C[C@@H]2c3cc(NC(=O)c4ccc5c(c4)OCO5)ccc3O[C@@H]2[C@H](CO)O1)NCCc1ccccc1 -3.19%
O=C(NC1CCC1)[C@@H]1[C@@H](CO)[C@@H]2Cn3c(ccc(/C=C/c4ccccc4)c3=O)[C@@H]2N1Cc1ccncc1 -2.62%
N#C[C@@H]1[C@H](c2ccccc2-c2ccc(F)cc2)[C@@H](CO)N1c1ncc(-c2ccccc2)s1 27.4%
COC(=O)C[C@H]1CC[C@@H]2[C@@H](COc3ccc(NC(=O)Nc4ccc(Cl)cc4)cc3C(=O)N2C)O1 9.95%
Cc1ccccc1S(=O)(=O)NCC[C@@H]1CC[C@H](NC(=O)C2CCCCC2)[C@@H](CO)O1 7.15%
CO[C@@H]1CN(C)C(=O)c2cc(NC(=O)NC3CCCC3)ccc2OC[C@H](C)NC[C@H]1C 14.4%
CN1c2ccc(C#Cc3ccccc3F)cc2[C@@H]2[C@@H](CCN2C(=O)Cc2cccnc2)[C@H]1CO -26.2%
COC(=O)C[C@H]1CC[C@H](NC(=O)Nc2ccc(C(F)(F)F)cc2)[C@H](CO)O1 21.3%
CC(=O)N1[C@H](CO)[C@H](c2ccccc2)C12CN(C(=O)c1ccccn1)C2 -28.2%
CCCNC(=O)C[C@H]1CC[C@@H]2[C@H](COc3ccc(NC(=O)c4ccc(OC)cc4)cc3C(=O)N2C)O1 -22.5%
CN1C(=O)c2cc(NC(=O)C3CCCC3)ccc2OC[C@H]2O[C@H](CC(=O)NCc3ccccc3F)CC[C@H]21 -16.4%
O=C(NC1CCCCC1)N1CC2(C1)[C@H](c1ccccc1)[C@@H](CO)N2S(=O)(=O)Cc1ccccc1 -4.41%
CO[C@H]1CN(C)C(=O)c2cc(NC(=O)c3cnccn3)ccc2OC[C@H](C)N(C(=O)C2CC2)C[C@H]1C -22.3%
C[C@H](CO)N1C[C@H](C)[C@@H](CN(C)C(=O)Nc2ccccc2)Oc2c(NC(=O)CCCCCC(=O)Nc3ccccc3N)cccc2C1=O -26.6%
C[C@@H]1CN([C@@H](C)CO)C(=O)c2cccc(NC(=O)Nc3ccc(F)cc3)c2O[C@@H]1CN(C)C(=O)Nc1ccccc1 -36.1%
C[C@H]1CN([C@@H](C)CO)C(=O)c2c(c3ccccc3n2C)-c2ccccc2CO[C@@H]1CN(C)Cc1ccc2c(c1)OCCN2C -31.4%
CO[C@H]1CN(C)C(=O)c2ccc(NC(C)=O)cc2OC[C@@H](C)N(C(=O)c2ccccn2)C[C@@H]1C 13.4%
CN1c2ccc(Br)cc2[C@@H]2[C@@H](CCN2C(=O)C2CCCCC2)[C@H]1CO 11.1%
COc1ccc2c3c([nH]c2c1)[C@H](CO)N(C(=O)c1ccccc1)CC31CCN(S(=O)(=O)c2cccs2)CC1 23.2%
COc1ccc2c3c([nH]c2c1)[C@@H](CO)N(Cc1nccs1)CC31CCN(C(=O)C2CCCC2)CC1 -74.5%
COc1ccc(NC(=O)Nc2ccc3c(c2)[C@H]2C[C@H](CC(=O)NC4CCCC4)O[C@@H](CO)[C@H]2O3)cc1 4.95%
COc1ccc(NC(=O)Nc2ccc3c(c2)C(=O)N([C@H](C)CO)C[C@H](C)[C@@H](CN(C)S(=O)(=O)c2ccc(OC)cc2)OCCCC[C@H](C)O3)cc1 0.392%
C/C=C/c1ccccc1[C@H]1[C@@H](C#N)N(C(=O)Cc2ccccn2)[C@@H]1CO 1.87%
CCCN1C[C@H](C)[C@H](OC)CN(C)C(=O)c2cc(NC(=O)NC3CCCC3)ccc2OC[C@H]1C 20%
CN1CCN(C(=O)C[C@H]2C[C@@H]3c4cc(NS(=O)(=O)c5ccc(F)cc5)ccc4O[C@@H]3[C@@H](CO)O2)CC1 -2.3%
COc1ccc2c3c(n(C)c2c1)[C@H](CO)N(Cc1ccccc1F)CC31CN(C(=O)C2CCC2)C1 -14.5%
COc1ccc2c3c(n(C)c2c1)[C@@H](CO)N(CC1CC1)CC31CN(C(=O)c2cccc(F)c2)C1 -33.2%
Cc1noc(C)c1NC(=O)N(C)C[C@@H]1Oc2cc(Br)ccc2S(=O)(=O)N([C@@H](C)CO)C[C@H]1C 12.9%

Activity change, active:
COc1cccc(CN2CC3(CN(Cc4ccccn4)C3)c3c([nH]c4cc(OC)ccc34)[C@@H]2CO)c1 -87.9%
CC(C)CC#Cc1ccc2c(c1)O[C@H](CN(C)Cc1ccccc1F)[C@@H](C)CN([C@@H](C)CO)S2(=O)=O -84.7%
C[C@@H]1CN([C@H](C)CO)C(=O)c2cccc(NC(=O)CCCCCC(=O)Nc3ccccc3N)c2O[C@H]1CN(C)Cc1ccc(Oc2ccccc2)cc1 -91.8%
Cc1nc(N2[C@H](CO)[C@H](c3ccccc3)[C@H]2CNCC2CCC2)sc1C -89.7%
COc1ccc(S(=O)(=O)Nc2ccc3c(c2)C(=O)N([C@@H](C)CO)C[C@H](C)[C@@H](CN(C)C(=O)Nc2ccc4c(c2)OCO4)OCCCC[C@@H](C)O3)cc1 -81.3%
